Consider 10 compounds from PubChem BioAssay (NCI).

Assay [1] in a line: NCI Yeast Anticancer Drug Screen. Data for the rad50 strain (AID 155).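 Note: 0% = growth of vehicle-only cultures of the same strain.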 As to conditions: S. cerevisiae rad50 strain growth inhibition, hits give high values. The essentials: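 Growth of the mutant yeast was measured after compound exposure and referenced to vehicle-treated cultures.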
A short description of assay [2]: NCI Yeast Anticancer Drug Screen. Data for the mec2-1 strain (AID 157). The following applies: S. cerevisiae mec2-1 strain, hits give high values. An outline of the steps: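 Mutant yeast (mec2-1) grown with compound; growth inhibition relative to vehicle control reported.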
Assay [3] can be described thus: NCI Yeast Anticancer Drug Screen. Data for the sgs1 mgt1 strain (AID 161).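 Note: 0% = growth of cultures given vehicle only.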 As to conditions: S. cerevisiae sgs1 mgt1 strain, hits give high values. The essentials:
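Percent growth inhibition was derived by comparing compound-exposed mutant yeast with vehicle-exposed cultures. The strain carries alterations in DNA damage repair.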

The nature of assay [4]: NCI Yeast Anticancer Drug Screen. Data for the cln2 rad14 strain (AID 165).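 Note: 0% = growth equal to vehicle treated cultures.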 The following applies: S. cerevisiae cln2 rad14 strain, hits give high values. The essentials: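 Readout is yeast growth inhibition versus vehicle-treated controls, using a strain with cln2 and rad14 alterations exposed to compound.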
Assay [5] can be described thus: NCI Yeast Anticancer Drug Screen. Data for the bub3 strain (AID 167). The following applies: S. cerevisiae bub3 mutant strain, hits give high values. The essentials:
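Whole-cell yeast assay. The mutant strain was incubated with compounds, and growth inhibition was determined by comparison with vehicle-treated cells.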

A short description of assay [6]: NCI Yeast Anticancer Drug Screen. Data for the mlh1 rad18 strain (AID 175). As to conditions: S. cerevisiae mlh1 rad18 strain growth inhibition, hits give high values. The essentials: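 Genetically defined yeast (DNA repair-deficient) exposed to compounds; growth inhibition determined relative to vehicle.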
Where [7] appears, read: at 5.0 µM (retest, dose inferred, filed as 0.5).
[8] abbreviates: at 50.0 µM (retest, dose inferred, filed as 5.0).

Structures are written as SMILES. This is part of a sample that, as a whole, favours compounds with a hit. Of some 79,000 tested, about 15% had one in any assay. Values without a mark were called inactive. Activity calls are given as the source filed them. Cut-off read from the data, not from the text of the source: active = growth inhibition above about 70%; inactive = the rest.

As for `O=C1C=CC(=O)N1CCc1ccccc1`, the growth inhibition was -33% in assay [1] (setting [7]); 97% (active) in assay [1] (setting [8]); 99.5% (active) in assay [1] (at 50.0 µM); -31% in assay [2] (setting [7]); 98% (active) in assay [2] (setting [8]); 99.5% (active) in assay [2] (at 50.0 µM). The growth inhibition is -34% in assay [3] (setting [7]); 98% (active) in assay [3] (setting [8]); 99.3% (active) in assay [3] (at 50.0 µM); -10% in assay [4] (setting [7]); 98% (active) in assay [4] (setting [8]); 99.3% (active) in assay [4] (at 50.0 µM). Moreover, the growth inhibition in assay [5] (setting [7]) is -45%; in assay [5] (setting [8]), 98% (active); in assay [5] (at 50.0 µM), 99.3% (active); in assay [6] (setting [7]), -90%; in assay [6] (setting [8]) it was 97% (active); in assay [6] (at 50.0 µM) it was 99.2% (active).

On to `COC12C=CC(CC1)c1c2c(O)c2ccncc2c1O` (stereo not given), for which the growth inhibition in assay [1] (setting [7]) is 9%; in assay [1] (setting [8]), 89% (active); in assay [1] (at 50.0 µM) it was 58.1%; in assay [2] (setting [7]) it was -3%; in assay [2] (setting [8]), 81% (active); in assay [2] (at 50.0 µM), 56.7%. Also, the growth inhibition in assay [3] (setting [7]) is 4%; in assay [3] (setting [8]), 87% (active); in assay [3] (at 50.0 µM) it was 70%; in assay [4] (setting [7]), -3%; in assay [4] (setting [8]), 68%; in assay [4] (at 50.0 µM), 55.9%. In addition, the growth inhibition in assay [5] (setting [7]) is 18%; in assay [5] (setting [8]), 95% (active); in assay [5] (at 50.0 µM) it was 59.8%; in assay [6] (setting [7]), -3%; in assay [6] (setting [8]), 86% (active); in assay [6] (at 50.0 µM), 64.8%.

On to `O=c1c(-c2ccccc2)c1-c1ccccc1`, for which the growth inhibition in assay [1] (setting [7]) is 7%; in assay [1] (setting [8]), 92% (active); in assay [1] (at 50.0 µM), 98.7% (active); in assay [2] (setting [7]) it was 4%; in assay [2] (setting [8]), 95% (active); in assay [2] (at 50.0 µM), 99.3% (active). Also, the growth inhibition in assay [3] (setting [7]) is 8%; in assay [3] (setting [8]), 90% (active); in assay [3] (at 50.0 µM) it was 98.9% (active); in assay [4] (setting [7]), -2%; in assay [4] (setting [8]) it was 96% (active); in assay [4] (at 50.0 µM), 97.6% (active). The growth inhibition was 5% in assay [5] (setting [7]); 91% (active) in assay [5] (setting [8]); 99.2% (active) in assay [5] (at 50.0 µM); 1% in assay [6] (setting [7]); 96% (active) in assay [6] (setting [8]); 99% (active) in assay [6] (at 50.0 µM).

For `CCCCCCCCCCOC(=O)c1cc[n+](C)cc1`, the growth inhibition was -4% in assay [1] (setting [7]); -5% in assay [1] (setting [8]); 13.8% in assay [1] (at 50.0 µM); 7% in assay [2] (setting [7]); 6% in assay [2] (setting [8]); 9.5% in assay [2] (at 50.0 µM). The growth inhibition is -5% in assay [3] (setting [7]); 0% in assay [3] (setting [8]); -1.75% in assay [3] (at 50.0 µM); -3% in assay [4] (setting [7]); -4% in assay [4] (setting [8]); 46.1% in assay [4] (at 50.0 µM). In addition, the growth inhibition in assay [5] (setting [7]) is -5%; in assay [5] (setting [8]), -6%; in assay [5] (at 50.0 µM), -0.65%; in assay [6] (setting [7]), -2%; in assay [6] (setting [8]), -1%; in assay [6] (at 50.0 µM), -18.9%.

Regarding `O=C(Oc1c(Cl)cc(Cl)c(Cl)c1Cl)Oc1c(Cl)cc(Cl)c(Cl)c1Cl`, the growth inhibition in assay [1] (setting [7]) is 4%; in assay [1] (setting [8]), 1%; in assay [1] (at 50.0 µM) it was -1.15%; in assay [2] (setting [7]) it was 5%; in assay [2] (setting [8]), 4%; in assay [2] (at 50.0 µM), 15.2%. Also, the growth inhibition in assay [3] (setting [7]) was 6%; in assay [3] (setting [8]), -11%; in assay [3] (at 50.0 µM), 0.3%; in assay [4] (setting [7]), 6%; in assay [4] (setting [8]), -11%; in assay [4] (at 50.0 µM), 6.85%. In addition, the growth inhibition is 4% in assay [5] (setting [7]); 0% in assay [5] (setting [8]); 70% (active) in assay [5] (at 50.0 µM); 1% in assay [6] (setting [7]); -1% in assay [6] (setting [8]); 0.15% in assay [6] (at 50.0 µM).

Turning to `O=c1[nH][nH]c(=O)c2c1nc(SCc1ccccc1)n2Cc1ccccc1`, the growth inhibition in assay [1] (setting [7]) was -3%; in assay [1] (setting [8]) it was -4%; in assay [1] (at 50.0 µM) it was 8.05%; in assay [2] (setting [7]), -3%; in assay [2] (setting [8]) it was 5%; in assay [2] (at 50.0 µM), -10.9%. In addition, the growth inhibition is -1% in assay [3] (setting [7]); 2% in assay [3] (setting [8]); 1.25% in assay [3] (at 50.0 µM); -3% in assay [4] (setting [7]); -4% in assay [4] (setting [8]); 75.8% (active) in assay [4] (at 50.0 µM). Further, the growth inhibition in assay [5] (setting [7]) is -6%; in assay [5] (setting [8]) it was -4%; in assay [5] (at 50.0 µM), 2.3%; in assay [6] (setting [7]), -2%; in assay [6] (setting [8]), 7%; in assay [6] (at 50.0 µM), 9.45%.

Take `CC12CCC(O)CC1=CCC1C2CCC2(C)C(NC(=O)C(Cc3ccc(O)cc3)NC(=O)OCc3ccccc3)CCC12` (stereo not given): the growth inhibition in assay [1] (setting [7]) is 24%; in assay [1] (setting [8]) it was 94% (active); in assay [1] (at 50.0 µM), -7.7%; in assay [2] (setting [7]), 21%; in assay [2] (setting [8]) it was 97% (active); in assay [2] (at 50.0 µM) it was 2.95%. For the same compound, the growth inhibition in assay [3] (setting [7]) was 22%; in assay [3] (setting [8]) it was 96% (active); in assay [3] (at 50.0 µM) it was -2.85%; in assay [4] (setting [7]), 21%; in assay [4] (setting [8]), 94% (active); in assay [4] (at 50.0 µM) it was 38.6%. For the same compound, the growth inhibition in assay [5] (setting [7]) is -4%; in assay [5] (setting [8]), 93% (active); in assay [5] (at 50.0 µM), -5.4%; in assay [6] (setting [7]), 41%; in assay [6] (setting [8]), 96% (active); in assay [6] (at 50.0 µM), -8.2%.

For `O=[N+]([O-])c1ccc2nc(-c3ccccn3)[nH]c2c1`, the growth inhibition was -2% in assay [1] (setting [7]); 27% in assay [1] (setting [8]); 86.3% (active) in assay [1] (at 50.0 µM); 1% in assay [2] (setting [7]); 5% in assay [2] (setting [8]); 87% (active) in assay [2] (at 50.0 µM). For the same compound, the growth inhibition in assay [3] (setting [7]) is -13%; in assay [3] (setting [8]), 17%; in assay [3] (at 50.0 µM) it was 73.6% (active); in assay [4] (setting [7]), -12%; in assay [4] (setting [8]) it was -3%; in assay [4] (at 50.0 µM), 77.3% (active). The growth inhibition in assay [5] (setting [7]) was -25%; in assay [5] (setting [8]) it was 16%; in assay [5] (at 50.0 µM), 88.6% (active); in assay [6] (setting [7]), -38%; in assay [6] (setting [8]) it was 42%; in assay [6] (at 50.0 µM), 88.5% (active).

Turning to `Cc1ccccc1N=Nc1sc(N)nc1-c1ccccc1`, the growth inhibition is -6% in assay [1] (setting [7]); 94% (active) in assay [1] (setting [8]); 33.5% in assay [1] (at 50.0 µM); 8% in assay [2] (setting [7]); 98% (active) in assay [2] (setting [8]); 22.2% in assay [2] (at 50.0 µM). Further, the growth inhibition in assay [3] (setting [7]) was -2%; in assay [3] (setting [8]) it was 95% (active); in assay [3] (at 50.0 µM), 54.8%; in assay [4] (setting [7]) it was -1%; in assay [4] (setting [8]), 88% (active); in assay [4] (at 50.0 µM), -4.85%. Besides, the growth inhibition in assay [5] (setting [7]) was -7%; in assay [5] (setting [8]) it was 98% (active); in assay [5] (at 50.0 µM), 30.6%; in assay [6] (setting [7]), -1%; in assay [6] (setting [8]), 95% (active); in assay [6] (at 50.0 µM), 43.7%.

As for `COc1ccc(-c2ccccc2)cc1SCCC(=O)O`, the growth inhibition in assay [1] (setting [7]) is 3%; in assay [1] (setting [8]), 15%; in assay [1] (at 50.0 µM) it was 79.7% (active); in assay [2] (setting [7]), -1%; in assay [2] (setting [8]) it was 21%; in assay [2] (at 50.0 µM), 70.5% (active). Besides, the growth inhibition in assay [3] (setting [7]) was 4%; in assay [3] (setting [8]), 32%; in assay [3] (at 50.0 µM), 48.3%; in assay [4] (setting [7]) it was -7%; in assay [4] (setting [8]) it was 17%; in assay [4] (at 50.0 µM) it was 77.7% (active). The growth inhibition in assay [5] (setting [7]) was 0%; in assay [5] (setting [8]) it was 10%; in assay [5] (at 50.0 µM), 65.2%; in assay [6] (setting [7]) it was -2%; in assay [6] (setting [8]), 20%; in assay [6] (at 50.0 µM), 87% (active).
